# In PubChem BioAssay (NCATS):
# Results filed as inconclusive are left out. Where a call stands in place of a potency, no number is given. The source made the active and inactive calls. Unless noted, calls come from the whole dose curve.
# Key:
# [1] = Primary qHTS for Huh7 cytotoxicity: counterscreen for inhibitors of MERS-S pseudotyped particle cell entry (AID 1479147)
# [2] = Primary qHTS for inhibitors of MERS-S pseudo-typed particle cell entry (AID 1479149); note: nearly all actives have a fitted effect of over 60% in size
# [3] = Primary qHTS for Vero E6 cytotoxicity: counterscreen for inhibitors of SARS-S pseudo-typed particle cell entry (AID 1479150)
# [4] = Primary qHTS for inhibitors of SARS-S pseudo-typed particle cell entry (AID 1479145); note: nearly all actives have a fitted effect of over 45% in size; note: potency is the fitted concentration of half-maximal effect
# [5] = Primary qHTS for inhibitors of La Crosse Virus (LACV) - induced cell death in SH-SY5Y cells (AID 1508616; active = well fitted inhibition curve with a large enough effect;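 note: top concentration of the series differs between compounds; higher means more rescue of cells from virus-induced death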)
# Procedure, shortened: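 Screening measures cell viability in LACV-infected SH-SY5Y cultures. Compound was added before virus (0.01 MOI), and ATP was detected by luminescence 6 days later.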
smiles,measurement,setting,value
O=C1[O][Bi][O]c2ccccc21,outcome,[1],inactive [at 0.573 µM]
same,outcome,[2],inactive [at 0.573 µM]
same,outcome,[3],inactive [at 0.573 µM]
c1ccc2sc(SN3CCOCC3)nc2c1,Potency,[4],inactive
same,Potency,[2],inactive
same,Potency,[3],inactive
O=C1CN(/N=C/c2ccc([N+](=O)[O-])o2)C(=O)N1,Potency,[4],inactive
same,Potency,[3],inactive
CO[C@@H]1[C@@H](OC(N)=O)[C@@H](O)[C@H](Oc2ccc3c(O)c(NC(=O)c4ccc(O)c(CC=C(C)C)c4)c(=O)oc3c2C)OC1(C)C,Potency,[4],inactive
same,Potency,[1],inactive
same,Potency,[3],inactive
CCCCN(CCCC)CCCOC(=O)c1ccc(N)cc1,Potency,[4],inactive
same,Potency,[2],inactive
same,Potency,[3],inactive
COc1cc(C(=O)NS(=O)(=O)c2ccccc2C)ccc1Cc1cn(C)c2ccc(NC(=O)OC3CCCC3)cc12,Potency,[1],inactive
same,Potency,[2],inactive
same,Potency,[3],inactive
Nc1ccc(S(=O)(=O)c2ccc(N)cc2)cc1,Potency,[4],inactive
same,Potency,[1],inactive
same,Potency,[3],inactive
NCC[C@H](O)C(=O)N[C@@H]1C[C@H](N)[C@@H](O[C@H]2O[C@H](CN)[C@@H](O)[C@H](O)[C@@H]2O)[C@H](O)[C@@H]1O[C@H]1O[C@H](CO)[C@@H](O)[C@H](N)[C@@H]1O,outcome,[1],inactive [at 0.573 µM]
same,outcome,[2],inactive [at 0.573 µM]
C[C@H](NC(CCc1ccccc1)C(=O)O)C(=O)N1CCC[C@H]1C(=O)O (some centres undefined),Potency,[4],inactive
same,Potency,[1],inactive
same,Potency,[3],inactive
Nc1ncnc2nc[nH]c12,Potency,[4],inactive
same,Potency,[1],inactive
same,Potency,[3],inactive
C[N+](C)(C)CCCCCC[N+](C)(C)C,Potency,[1],inactive
same,Potency,[2],inactive
same,Potency,[3],inactive
O=c1c(C2CC(c3ccc(-c4ccc(Br)cc4)cc3)Cc3ccccc32)c(O)sc2ccccc12 (centres undefined),Potency,[4],25.1 µM (active)
same,Potency,[1],inactive
same,outcome,[5],inactive
